High-throughput results as filed in PubChem.
This is a sample that favours compounds with a hit; in the whole collection about 6.2% have one here.
Lassa entry inh – Lassa virus entry inhibition; Potency, µM (titrated, usually from 37.9 µM), hits mostly inhibitors; Lassa virus pseudotype entry inhibition, cell reporter; 300,000 tested, 1.2% active; calls by dose curve; tested in HEK293 cells; also: nearly all actives have a fitted effect of over 50% in size
FMDV inh – foot and mouth disease virus antiviral activity. Potency, µM (titrated, usually from 57.9 µM), usual class: inhibitors. FMDV antiviral cell-based qHTS. 410,000 tested, 1.2% active; calls by dose curve; tested in HEK293T cells; also: read-out not given here; nearly all actives have a fitted effect of over 45% in size
MARV entry inh – Marburg virus entry inhibition; Marburg virus pseudotyped entry inhibition, cell reporter; Potency, µM (doses to about 37.8 µM), hits mostly inhibitors; 300,000 tested, 1.8% active; AID 540276; calls by dose curve; tested in HEK293 cells
HCMV antiviral – human cytomegalovirus inhibition. 410,000 tested, 4.5% active. activity change, negative = inhibition, % at 57.5 µM. HFF cells, HCMV-luciferase reporter, 72 h; stronger effect = lower value. AID 1259415; in the data active = activity change below about -60%; inconclusive = no clear call, values can overlap the other calls; inactive = above about -39%
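Two-dose cell screen: HFF monolayers treated with compounds and infected with luciferase-expressing HCMV at 1 PFU/cell, 72 h at 37C, then lysed for luciferase measurement.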
A number is an active result; – = inactive; ? = inconclusive; · = not tested or not shown.

SMILES	Lassa entry inh	FMDV inh	MARV entry inh	HCMV antiviral
CCOC(=O)C(=O)C1=C(N2CCOCC2)/C(=C\c2cccc([N+](=O)[O-])c2)CC1	–	–	–	-72
O=C(Cn1cc(SCc2ccc(Br)cc2)c2ccccc21)N1CCCCC1	–	–	·	–
CCC(C)[C@H](NC(=O)Nc1ccc2c(c1)OCCO2)C(=O)OC (some centres not stated)	–	–	–	–
Clc1ccc(CN(Cc2ccccc2)C(c2cccs2)c2nnnn2C2CCCC2)cc1 (configuration not stated)	–	–	–	–
COCn1c(-c2cccc(Br)c2)nc2ccccc21	–	–	?	–
O=C(Nc1cccc(S(=O)(=O)N2CCOCC2)c1)c1cccc(S(=O)(=O)N2CCCCC2)c1	–	–	?	–
CCOC(=O)N1CCc2c(sc(NC(=O)Cc3ccccc3)c2C(=O)c2ccc(OC)cc2)C1	·	?	·	–
Cc1cc(C)c2nc(C)cc(Nc3ccc(C(=O)NCCO)cc3)c2c1	–	–	11µM	-91
CCOc1ccc(N2CC(c3nc4ccccc4n3CCCOc3ccc(OC)cc3)CC2=O)cc1 (configuration not stated)	?	–	–	–
Cc1cc(C)c(Cc2c(C)nc3c(C(=O)NCc4ccco4)cnn3c2C)c(C)c1	–	18µM	?	-99
Cc1ccc(-n2cc(CNCCCn3ccnc3C)c(-c3ccc(F)cc3)n2)cc1	?	–	?	-82
COc1ccc(-n2c(CNc3ccc(C)cc3)nnc2SCc2ccccc2)cc1	11.2µM	–	?	–
CC(C)(C)C(=O)NNC(=O)c1cc(C(C)(C)C)nn1Cc1ccccc1	?	–	10µM	–
Cc1nc(Nc2ccncc2)c2oc3ccccc3c2n1	–	?	?	-98.3
COC(=O)c1ccncc1C(=O)Nc1ccc(Oc2ncc(C(F)(F)F)cc2Cl)cc1	–	–	–	–
c1ccc(-c2cnn3nnnc3n2)cc1	–	–	–	–
CC(=O)c1ccc(Nc2cc(C)nc3c(C)cc(C)cc23)cc1	?	–	4.1µM	?
O=C(O)c1ccc(/C=C2\SC(=S)N(Nc3ccccc3)C2=O)cc1	–	–	?	–
Cc1oc(-c2cccc(Cl)c2)nc1CS(=O)(=O)CC(=O)NCCN1CCCC1	·	–	·	–
Oc1ccc2c3c1O[C@H]1c4[nH]c5ccccc5c4C[C@@]4(O)C(C2)N(CC2CC2)CCC314 (some centres not stated)	18.3µM	–	16.4µM	·
CCc1nc(NC(C)C)c2oc3ccccc3c2n1	–	–	–	–
CN(Cc1cccs1)C(=O)COc1cccc(-n2cnnn2)c1	–	–	–	–
COc1ccc(C(CNC(=O)c2sccc2C)N2CCOCC2)cc1 (configuration not stated)	–	–	–	–
CC1CCCCC1NC(=S)NC(=O)c1sc2ccccc2c1Cl (configuration not stated)	–	–	–	–
Cc1nc2sccn2c(=O)c1S(=O)(=O)N1CCN(c2ccc(F)cc2)CC1	–	–	·	–
SMILES	Lassa entry inh	FMDV inh	MARV entry inh	HCMV antiviral
O=C(Cn1cnc2c(cnn2-c2ccccc2)c1=O)N1CCCc2ccccc21	?	?	7.3µM	?
CC(C)c1ccc(NC(=O)CSc2ncc3c(n2)-c2ccccc2N(C)S3(=O)=O)cc1	–	–	·	–
C/C(=C\CNc1ncnc2nc[nH]c12)CO	·	–	·	–
Cc1ccc(C(=O)Nc2cccc(-c3ccc(N4CCOCC4)nn3)c2)cc1	?	–	?	–
CCN(CC)c1ccc(NC(=O)C2COc3ccc(OC)cc3C2)c(C)c1 (configuration not stated)	?	?	·	-79
Cn1c(/C=C/c2ccc(Cl)cc2)c([N+](=O)[O-])c(=O)n(C)c1=O	·	18µM	·	-98
COc1cc(C(=O)N=c2sccn2C)c([N+](=O)[O-])cc1OC	–	–	–	–
CCOC(=O)C1CCCN(c2nc(C)nc3c2oc2ccccc23)C1 (configuration not stated)	?	22µM	?	–
Cc1nn(Cc2ccc(F)cc2)c2sc(C(=O)Nc3ccc(N4CCOCC4)cc3N3CCOCC3)cc12	?	–	?	-67
COc1ccc(-c2nnc(SCC(=O)Nc3ncc(C(F)(F)F)cc3Cl)n2CC(C)C)cc1	–	–	–	–
COc1cc(CCNC2=CC(=O)c3ncccc3C2=O)ccc1O	?	40µM	?	–
CN(C1CCCCC1)S(=O)(=O)c1ccc(NC(=S)NC(=O)c2cccs2)cc1	–	?	18µM	–
CCCCCCCCCCCCCCCC[N+](C)(C)CCl	–	–	–	?
CCCNC(=O)C1(C)CCN1C(=O)c1ccccc1CCc1ccccc1 (configuration not stated)	·	–	·	-61
COc1cc(CN2CCc3nc(N4CCN(c5ccccn5)CC4)ncc3C2)cc(OC)c1OC	?	?	·	-63
CCCOc1ccccc1OCC(=O)Nc1ccc(S(=O)(=O)N2CCCCC2)cc1	?	–	?	–
CCn1c(SCC(=O)N2CCOCC2)nc2ccccc21	–	–	–	–
N/C(CCS(=O)(=O)c1ccc(Cl)cc1)=N\OC(=O)c1ccccc1C(F)(F)F	22.4µM	–	?	–
CC(=O)Nc1ccc(/C=N/NC(=O)c2cccc(S(=O)(=O)N3CCOCC3)c2)cc1	–	–	?	-102
COc1ccc(CN(C)C[C@@H]2OCCCC[C@H](C)Oc3ccc(NC(=O)Nc4ccc(F)cc4)cc3C(=O)N([C@H](C)CO)C[C@H]2C)cc1	·	?	·	-102
O=C(Nc1cccc2ccccc12)N1CC=CCC1	–	–	–	–
Fc1ccccc1CNc1nc(NCC2CC2)nc2ccsc12	·	–	·	-86.7
N/C(=N\NC(=O)Nc1ccccc1)c1ccccn1	–	–	?	–
CCN(CC)c1ccc(/C=C2\C(=O)N(c3nnc(C)c(=O)[nH]3)N=C2C)cc1	?	28.2µM	?	–
Cc1nc2sccn2c(=O)c1CCN1CCC(=C(c2ccc(F)cc2)c2ccc(F)cc2)CC1	11.6µM	–	20µM	–
SMILES	Lassa entry inh	FMDV inh	MARV entry inh	HCMV antiviral
O=C(CP(=O)(c1ccccc1)c1ccccc1)N/N=C/c1cc(Br)cc(Br)c1O	2.8µM	–	?	?
CCC1CCC2(CC1)NC(CO)(CO)CO2 (configuration not stated)	–	·	–	–
CC(C)c1ccc(N(CC(=O)NCCc2ccccc2)C(=O)c2csnn2)cc1	?	–	?	–
COc1ccc(NC(=O)c2cccc(Oc3ccccc3)c2)cn1	?	–	7.94µM	?
CC(Nc1nc2ccccc2n2cnnc12)c1ccccc1 (configuration not stated)	–	–	–	–
Cc1ccc(S(=O)(=O)N2CCCOC2CNC(=O)C(=O)NCCc2c[nH]c3ccccc23)cc1 (configuration not stated)	?	–	?	-64
Nc1nnc(Cc2cccc(Br)c2)s1	–	–	–	–
COc1ccc(S(=O)(=O)N(C)CC(=O)N2CCN(C)CC2)cc1Cl	·	–	·	-100
Cc1cc(C)nc(N/N=C/c2cc3c(cc2[N+](=O)[O-])OCO3)n1	–	–	?	?
CCCn1c(N)c(C(=O)CSc2ncc(C(F)(F)F)cc2Cl)c(=O)[nH]c1=O	3.2µM	?	?	–
